Legend:
Experiment in all cases: log2 ratio of Biotin-Ahx-Ub-VS probe labelling (fragment/DMSO); higher = less target engagement (more negative = stronger competition), active = hit call of the paper (q ≤ 0.05, log2 ratio ≤ -1)
Settings in all cases: compound concentration: 200 uM; treatment time: 3 h
ALG13 = target: T1, ALG13 (UniProt Q9NP73)
T1 sequence (whole entry): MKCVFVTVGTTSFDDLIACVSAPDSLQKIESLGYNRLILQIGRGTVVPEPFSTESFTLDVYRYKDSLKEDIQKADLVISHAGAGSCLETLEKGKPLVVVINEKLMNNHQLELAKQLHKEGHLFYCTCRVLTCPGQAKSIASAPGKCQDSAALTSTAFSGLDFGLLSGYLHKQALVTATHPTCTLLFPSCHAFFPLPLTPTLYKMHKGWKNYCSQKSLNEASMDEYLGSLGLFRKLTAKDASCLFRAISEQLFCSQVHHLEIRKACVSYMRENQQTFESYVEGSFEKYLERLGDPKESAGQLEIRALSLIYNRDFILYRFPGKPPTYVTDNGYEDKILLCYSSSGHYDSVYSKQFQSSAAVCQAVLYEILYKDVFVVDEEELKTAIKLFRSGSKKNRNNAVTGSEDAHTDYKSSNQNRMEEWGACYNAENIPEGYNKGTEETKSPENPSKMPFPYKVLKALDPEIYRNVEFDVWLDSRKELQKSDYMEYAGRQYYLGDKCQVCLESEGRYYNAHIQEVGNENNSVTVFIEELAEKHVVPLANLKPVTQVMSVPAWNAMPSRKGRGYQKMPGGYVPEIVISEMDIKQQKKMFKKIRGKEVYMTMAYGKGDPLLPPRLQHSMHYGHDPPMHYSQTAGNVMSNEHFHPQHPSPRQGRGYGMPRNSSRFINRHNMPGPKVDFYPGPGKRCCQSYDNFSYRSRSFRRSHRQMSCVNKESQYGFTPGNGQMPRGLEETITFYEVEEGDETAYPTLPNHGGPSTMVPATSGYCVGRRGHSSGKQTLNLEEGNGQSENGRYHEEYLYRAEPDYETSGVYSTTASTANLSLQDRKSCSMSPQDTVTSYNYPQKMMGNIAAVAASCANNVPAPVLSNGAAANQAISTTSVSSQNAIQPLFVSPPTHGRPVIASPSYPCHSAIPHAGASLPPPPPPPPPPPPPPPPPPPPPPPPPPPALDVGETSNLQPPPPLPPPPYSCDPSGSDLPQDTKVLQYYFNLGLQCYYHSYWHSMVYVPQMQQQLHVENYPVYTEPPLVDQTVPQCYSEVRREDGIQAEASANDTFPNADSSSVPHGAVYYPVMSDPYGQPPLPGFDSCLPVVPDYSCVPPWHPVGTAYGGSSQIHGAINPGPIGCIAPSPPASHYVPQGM
Outline: (§1)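 The table lists average log2 ratios of fragment over vehicle, from an unpaired t-test on global-median-normalised Spectronaut label-free quantities. Proteins with ≥2 unique peptides were used. Samples were HEK293T lysate (495 µg) treated in triplicate with fragment at 200 µM or vehicle for 3 h, then with Biotin-Ahx-Ub-VS (0.5 µM final) for 1 h, with labelled DUBs NeutrAvidin-enriched and run by diaPASEF LC-MS/MS.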

ATXN3 = ATXN3 (UniProt P54252)
Outline: as §1

BAP1 = target: T2, BAP1 (UniProt Q92560)
T2 sequence (whole entry): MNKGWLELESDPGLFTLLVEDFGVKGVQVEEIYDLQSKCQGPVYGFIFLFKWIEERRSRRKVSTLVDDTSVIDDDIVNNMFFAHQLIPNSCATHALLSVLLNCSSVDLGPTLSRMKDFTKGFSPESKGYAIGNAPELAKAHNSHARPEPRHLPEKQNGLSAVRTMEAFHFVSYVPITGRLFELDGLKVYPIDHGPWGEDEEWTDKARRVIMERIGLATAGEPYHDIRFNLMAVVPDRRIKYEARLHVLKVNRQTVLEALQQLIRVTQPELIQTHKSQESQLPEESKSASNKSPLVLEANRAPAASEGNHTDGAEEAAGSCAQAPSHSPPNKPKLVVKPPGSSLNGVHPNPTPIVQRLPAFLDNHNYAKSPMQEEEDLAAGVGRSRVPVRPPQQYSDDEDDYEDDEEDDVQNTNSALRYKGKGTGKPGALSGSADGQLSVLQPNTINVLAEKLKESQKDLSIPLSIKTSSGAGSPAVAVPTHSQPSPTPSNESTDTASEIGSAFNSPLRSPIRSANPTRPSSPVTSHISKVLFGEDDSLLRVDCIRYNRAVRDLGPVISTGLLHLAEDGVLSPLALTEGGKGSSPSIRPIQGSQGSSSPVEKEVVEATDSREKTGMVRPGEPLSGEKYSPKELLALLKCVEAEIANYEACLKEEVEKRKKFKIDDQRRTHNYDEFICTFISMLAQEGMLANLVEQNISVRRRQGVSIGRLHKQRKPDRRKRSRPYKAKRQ
Outline: as §1

EIF3F = EIF3F (UniProt O00303)
Outline: as §1

EIF3H = EIF3H (UniProt O15372)
Outline: as §1

FAM105A = target: T3, FAM105A (UniProt Q9NUU6)
T3 sequence (whole entry): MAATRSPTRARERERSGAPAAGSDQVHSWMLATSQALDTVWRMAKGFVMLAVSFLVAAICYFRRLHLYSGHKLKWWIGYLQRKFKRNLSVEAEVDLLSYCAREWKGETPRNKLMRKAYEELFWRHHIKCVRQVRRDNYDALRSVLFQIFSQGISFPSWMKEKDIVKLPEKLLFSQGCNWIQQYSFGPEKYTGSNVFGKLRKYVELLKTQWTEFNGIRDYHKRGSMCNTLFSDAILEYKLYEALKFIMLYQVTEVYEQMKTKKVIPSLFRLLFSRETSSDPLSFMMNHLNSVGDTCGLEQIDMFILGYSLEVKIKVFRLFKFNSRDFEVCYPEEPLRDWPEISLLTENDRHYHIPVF
Outline: as §1

OTUB1 = OTUB1 (UniProt Q96FW1)
Outline: as §1

OTUD4 = target: T4, OTUD4 (UniProt Q01804)
T4 sequence (whole entry): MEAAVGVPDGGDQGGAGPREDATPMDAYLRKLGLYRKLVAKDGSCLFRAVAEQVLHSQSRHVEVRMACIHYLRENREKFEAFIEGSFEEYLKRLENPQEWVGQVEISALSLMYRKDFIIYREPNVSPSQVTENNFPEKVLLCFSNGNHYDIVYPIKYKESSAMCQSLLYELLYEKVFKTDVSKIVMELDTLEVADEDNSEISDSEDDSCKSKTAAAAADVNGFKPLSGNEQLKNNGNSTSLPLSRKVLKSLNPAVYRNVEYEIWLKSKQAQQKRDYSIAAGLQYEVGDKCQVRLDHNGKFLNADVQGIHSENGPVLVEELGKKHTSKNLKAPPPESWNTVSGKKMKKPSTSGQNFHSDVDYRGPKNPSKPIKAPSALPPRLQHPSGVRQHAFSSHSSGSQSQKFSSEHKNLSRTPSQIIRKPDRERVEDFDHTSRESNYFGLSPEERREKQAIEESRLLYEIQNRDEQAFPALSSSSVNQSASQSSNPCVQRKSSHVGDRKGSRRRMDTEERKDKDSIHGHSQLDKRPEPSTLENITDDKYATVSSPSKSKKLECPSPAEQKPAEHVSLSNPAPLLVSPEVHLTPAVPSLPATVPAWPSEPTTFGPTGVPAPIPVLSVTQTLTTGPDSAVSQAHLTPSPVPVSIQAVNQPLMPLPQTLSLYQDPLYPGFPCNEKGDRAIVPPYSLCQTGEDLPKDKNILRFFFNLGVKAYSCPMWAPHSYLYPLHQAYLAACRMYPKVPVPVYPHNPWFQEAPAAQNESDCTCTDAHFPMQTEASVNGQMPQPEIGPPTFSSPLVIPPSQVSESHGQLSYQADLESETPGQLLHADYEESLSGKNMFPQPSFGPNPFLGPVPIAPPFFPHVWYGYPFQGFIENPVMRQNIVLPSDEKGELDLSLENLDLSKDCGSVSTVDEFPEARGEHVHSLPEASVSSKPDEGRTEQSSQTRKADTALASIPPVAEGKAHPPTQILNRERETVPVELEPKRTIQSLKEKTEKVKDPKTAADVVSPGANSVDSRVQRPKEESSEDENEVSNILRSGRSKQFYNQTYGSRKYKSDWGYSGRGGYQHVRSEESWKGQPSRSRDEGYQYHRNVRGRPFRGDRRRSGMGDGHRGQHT
Outline: as §1

OTUD5 = target: T5, OTUD5 (UniProt Q96G74)
T5 sequence (whole entry): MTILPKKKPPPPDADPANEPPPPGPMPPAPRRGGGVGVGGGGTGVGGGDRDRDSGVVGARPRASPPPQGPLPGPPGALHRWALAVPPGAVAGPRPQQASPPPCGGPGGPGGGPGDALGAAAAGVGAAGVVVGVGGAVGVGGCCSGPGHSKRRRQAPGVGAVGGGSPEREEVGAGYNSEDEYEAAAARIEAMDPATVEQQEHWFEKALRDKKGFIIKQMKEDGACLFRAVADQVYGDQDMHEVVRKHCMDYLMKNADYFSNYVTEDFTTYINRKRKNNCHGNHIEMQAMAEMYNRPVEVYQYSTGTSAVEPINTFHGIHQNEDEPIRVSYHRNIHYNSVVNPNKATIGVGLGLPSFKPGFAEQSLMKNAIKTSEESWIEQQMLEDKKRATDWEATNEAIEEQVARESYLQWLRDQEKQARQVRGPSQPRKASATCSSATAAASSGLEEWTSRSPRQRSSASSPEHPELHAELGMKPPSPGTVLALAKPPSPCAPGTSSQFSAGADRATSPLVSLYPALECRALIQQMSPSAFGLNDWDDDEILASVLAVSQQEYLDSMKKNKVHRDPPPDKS
Outline: as §1

Measured: log2 ratio of Biotin-Ahx-Ub-VS probe labelling

Sequence of EIF3F (O00303 whole entry): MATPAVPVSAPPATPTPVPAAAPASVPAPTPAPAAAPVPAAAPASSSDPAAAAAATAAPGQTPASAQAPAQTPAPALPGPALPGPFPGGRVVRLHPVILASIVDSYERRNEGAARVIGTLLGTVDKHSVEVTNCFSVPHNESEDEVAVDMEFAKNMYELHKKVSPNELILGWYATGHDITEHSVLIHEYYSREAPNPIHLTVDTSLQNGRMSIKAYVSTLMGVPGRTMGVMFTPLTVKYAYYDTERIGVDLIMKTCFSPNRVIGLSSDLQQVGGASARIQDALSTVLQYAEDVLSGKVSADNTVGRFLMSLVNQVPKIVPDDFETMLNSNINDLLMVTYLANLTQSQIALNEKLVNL
Sequence of EIF3H (O15372 whole entry): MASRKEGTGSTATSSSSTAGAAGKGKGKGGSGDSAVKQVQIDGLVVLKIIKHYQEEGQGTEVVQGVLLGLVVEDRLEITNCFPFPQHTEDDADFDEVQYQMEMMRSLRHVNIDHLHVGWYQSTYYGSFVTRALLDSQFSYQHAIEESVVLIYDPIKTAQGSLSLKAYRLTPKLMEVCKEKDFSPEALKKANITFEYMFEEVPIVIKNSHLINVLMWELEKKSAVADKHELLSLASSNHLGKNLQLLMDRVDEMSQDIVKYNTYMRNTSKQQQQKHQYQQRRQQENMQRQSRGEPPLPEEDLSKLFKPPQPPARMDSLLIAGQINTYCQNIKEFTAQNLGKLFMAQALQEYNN
Sequence of OTUB1 (Q96FW1 whole entry): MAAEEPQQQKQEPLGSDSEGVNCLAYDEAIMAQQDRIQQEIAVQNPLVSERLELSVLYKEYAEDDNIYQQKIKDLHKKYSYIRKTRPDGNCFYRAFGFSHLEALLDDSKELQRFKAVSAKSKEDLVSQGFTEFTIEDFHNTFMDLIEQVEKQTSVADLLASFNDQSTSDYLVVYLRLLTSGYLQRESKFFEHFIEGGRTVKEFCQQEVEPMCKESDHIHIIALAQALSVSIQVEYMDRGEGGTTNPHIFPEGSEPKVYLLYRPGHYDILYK
Sequence of ATXN3 (P54252 whole entry): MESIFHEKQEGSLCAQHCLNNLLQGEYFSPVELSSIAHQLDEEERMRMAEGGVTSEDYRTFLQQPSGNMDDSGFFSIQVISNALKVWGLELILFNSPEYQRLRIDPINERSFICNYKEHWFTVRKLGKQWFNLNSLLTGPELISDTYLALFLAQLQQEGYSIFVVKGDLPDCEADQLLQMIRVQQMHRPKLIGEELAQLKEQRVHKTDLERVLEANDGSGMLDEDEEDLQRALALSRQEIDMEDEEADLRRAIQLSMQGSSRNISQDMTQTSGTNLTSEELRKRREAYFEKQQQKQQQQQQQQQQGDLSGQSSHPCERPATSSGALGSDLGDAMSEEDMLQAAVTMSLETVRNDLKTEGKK

O=C(CCl)NCCC1COCCO1 (stereo unspecified)
active: BAP1 -1.01
inactive: ALG13 -0.267 | ATXN3 -0.282 | EIF3F -0.44 | EIF3H 0.24 | FAM105A -0.278 | OTUB1 -0.233 | OTUD4 -0.214 | OTUD5 -0.165

Cc1ccc(CC(CO)CNC(=O)CCl)cc1 (stereo unspecified)
active: BAP1 -3.74
inactive: ALG13 -0.289 | ATXN3 -0.385 | EIF3F 0.0794 | EIF3H 0.139 | FAM105A 0.442 | OTUB1 -0.0508 | OTUD4 -0.858 | OTUD5 -0.455

CCN1C(=O)C2CN(C(=O)CCl)CCN2C1=O (stereo unspecified)
inactive: ALG13 0.104 | ATXN3 -0.84 | BAP1 -0.369 | EIF3F -0.18 | EIF3H 0.0778 | FAM105A -0.218 | OTUB1 -0.315 | OTUD4 -0.523 | OTUD5 -0.206

Cc1ccc(C)c(Oc2ccc(CNC(=O)CCl)cn2)c1.Cl
inactive: ALG13 -0.222 | ATXN3 -0.48 | EIF3F -0.169 | EIF3H 0.199 | FAM105A -0.149 | OTUB1 0.0499 | OTUD4 -0.382 | OTUD5 -0.697
active: BAP1 -3.94

O=C(CCl)N1CCCN(C(=O)c2ccc(Cl)cc2)CC1
inactive: ALG13 -0.303 | ATXN3 -0.712 | BAP1 -0.719 | EIF3F -0.31 | EIF3H 0.393 | FAM105A 0.113 | OTUB1 -0.428 | OTUD4 -0.424 | OTUD5 -0.688

Cc1cccc(C(CNC(=O)CCl)N2CCOCC2)c1.Cl (stereo unspecified)
inactive: ALG13 -0.0491 | ATXN3 0.0164 | BAP1 -0.497 | EIF3F 0.0302 | EIF3H 0.267 | FAM105A -0.778 | OTUB1 -0.156 | OTUD4 -0.199 | OTUD5 -0.241

Cc1ccc(N(C(=O)CCl)C2C=CS(=O)(=O)C2)cc1 (stereo unspecified)
inactive: ALG13 -0.425 | ATXN3 0.116 | BAP1 -0.0645 | EIF3F -0.128 | EIF3H -0.276 | FAM105A 0.167 | OTUB1 -0.0537 | OTUD4 0.0564 | OTUD5 -0.00864

O=C(CCl)N1CCC2(CCC(O)CC2)CC1
inactive: ALG13 -0.532 | ATXN3 -0.833 | BAP1 -0.626 | EIF3F -0.321 | EIF3H 0.288 | FAM105A 0.217 | OTUB1 -0.0501 | OTUD4 -0.206 | OTUD5 -0.29

O=C(CCl)N(C1CCCC1)C1CCS(=O)(=O)C1 (stereo unspecified)
inactive: ALG13 0.338 | ATXN3 -0.109 | BAP1 -0.0673 | EIF3F -0.335 | EIF3H 0.00604 | FAM105A 0.169 | OTUB1 -0.343 | OTUD4 0.0168 | OTUD5 -0.379

CN(CCc1ncc(Br)cn1)C(=O)CCl.Cl
inactive: ALG13 -0.0179 | ATXN3 -0.617 | BAP1 -0.611 | EIF3F -0.295 | EIF3H 0.145 | FAM105A 0.245 | OTUB1 0.000215 | OTUD4 -0.616 | OTUD5 -0.588

O=C(CCl)NC1CCOc2ccccc21 (stereo unspecified)
inactive: ALG13 -0.044 | ATXN3 -0.806 | EIF3F -0.349 | EIF3H 0.199 | FAM105A 0.29 | OTUB1 -0.321 | OTUD5 -0.73
active: BAP1 -2.55 | OTUD4 -2.03

Cc1ccc(N(CCC#N)C(=O)CCl)cc1C
active: OTUD4 -1.93
inactive: ALG13 -0.389 | ATXN3 -0.353 | BAP1 -0.735 | EIF3F -0.396 | EIF3H 0.219 | FAM105A -0.314 | OTUB1 -0.139 | OTUD5 -0.661

O=C(CCl)Nc1ccc(Cl)c(F)c1
inactive: ALG13 0.149 | EIF3F -0.0742 | EIF3H 0.246 | FAM105A -0.175 | OTUB1 -0.259 | OTUD5 -0.992
active: ATXN3 -1.07 | BAP1 -3.03 | OTUD4 -1.33

O=C(CCl)N1CCCCC12CCOCC2
inactive: ALG13 0.112 | ATXN3 -0.355 | EIF3F -0.323 | EIF3H -0.162 | FAM105A 0.208 | OTUB1 -0.126 | OTUD4 -0.484 | OTUD5 -0.461
active: BAP1 -1.05

Source: the supplement of paper PMC11732987, “Enantioselective OTUD7B fragment discovery through chemoproteomics screening and high-throughput optimisation” (Communications Chemistry, 2025)
